# Data as given in PubChem BioAssay (NCATS).
# Active and inactive are the calls of the source. Calls follow the shape of the full dose curve.
# Test: qHTS drug screen for cell cycle checkpoint inhibitors in PARPi-resistant BRCA-mutant ovarian cancer cell lines. (AID 1963452)
# Conditions: PEO1/OlaR viability, CellTiter-Glo luminescence, 96 h, stronger effect = lower value
# In short: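 PEO1, PEO4 and PEO1/OlaR ovarian cancer cells, 600 per well, exposed 96 h at 37C to a dilution series. Viability read by CellTiter-Glo luminescence, normalized to DMSO and empty wells; activity summarized as Z-AUC.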
# [1] = measured here: PEO1 parental Z-AUC
SMILES,Z-AUC,Z-AUC [1],Z-AUC (measured here: PEO4 Z-AUC)
FC(F)(F)c1ccc(CNc2ccc(Cc3c[nH]c4ncc(Cl)cc34)cn2)cn1,1.12 (inactive),1.06,1.21
O=C(N[C@H]1CCC[C@H](CO)C1)C1CCN(c2nc3cc(Cl)c(-c4ccc(Cl)cc4)cc3o2)CC1,-0.759 (inactive),0.237,-0.768
O=C(Cc1cccc(OC(F)(F)F)c1)Nc1ccc(CCCCc2nnc(NC(=O)Cc3ccccn3)s2)nn1,-1.13 (inactive),-1.01,-1.03
Cc1[nH]c(/C=C2\C(=O)Nc3ccc(S(=O)(=O)N(C)c4cccc(Cl)c4)cc32)c(C)c1C(=O)N1CCN(C)CC1,1.27 (inactive),1.2,1.26
Fc1ccc2[nH]ccc2c1-c1nc(N2CCOCC2)c2sc(CN3CCN(CC4CC4)CC3)cc2n1,-0.813 (inactive),-0.565,-0.474
CN(C)N(C)C(=O)[C@@]1(Cc2ccccc2)CCCN(C(=O)[C@@H](Cc2c[nH]c3ccccc23)NC(=O)C(C)(C)N)C1,-0.303 (inactive),-0.129,0.0758
Cn1cc(-c2ccc3c(c2)CCN3C(=O)Cc2cccc(C(F)(F)F)c2)c2c(N)ncnc21,-1.17 (inactive),-0.267,-1.2
C[C@H](CN(C)C)Oc1nc(Nc2cc3cccc(Cl)c3cn2)cnc1C#N,-0.234 (inactive),0.15,-0.249
Cc1cccc(-c2[nH]ncc2-c2ccc(F)c(-c3cnn(CCO)c3)c2)n1,0.705 (inactive),0.508,1.13
CN1C(=O)c2sccc2N(C)c2nc(Nc3ccc(S(N)(=O)=O)cc3)ncc21,-1.71 (inactive),-0.96,-1.18
